High-throughput results: PubChem, National Center for Advancing Translational Sciences (NCATS)
The list is not random: actives were taken first. Their share in the collection is about 11%.
HEK293 tox: HEK 293 cell cytotoxicity. HEK 293 viability, ATP luminescence (CellTiter-Glo), 48-72 h. Potency, µM (highest dose often 115 µM), usual class: inhibitors. 94,000 compounds, 6.6% hits. AID 1345083; further: nearly all actives have a fitted effect of over 60% in size
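qHTS cytotoxicity; HEK 293, 250 cells/well; compound pinned; 48 or 72 hr, 37 degree Celsius, 5% CO2, 95% humidity; CellTiter-Glo, 10 min RT; luminescence (ATP).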
FLuc inh: blocks purified firefly luciferase enzyme activity | purified P. pyralis luciferase, luminescence, biochemical | AID 1347043 | 76,000 compounds, 2.5% hits | Potency, µM (series often up to 115 µM), hits mostly inhibitors; further: nearly all actives have a fitted effect of over 65% in size
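Biochemical qHTS: compound (6-point titration) added to 10uM D-luciferin plus 10uM ATP in Tris acetate pH 7.5 buffer with Mg, Tween-20 and BSA, then purified enzyme at 10nM; light output imaged.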
NIH3T3 tox: NIH 3T3 cell cytotoxicity; 94,000 compounds, 4.3% hits; NIH 3T3 viability, CellTiter-Glo ATP luminescence, 48-72 h; Potency, µM (doses to about 96.7 µM), actives largely listed as inhibitors; further: nearly all actives have a fitted effect of over 55% in size
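Cytotoxicity was measured by CellTiter-Glo ATP luminescence after 48 or 72 h compound exposure at 37 °C. Mouse NIH 3T3 fibroblasts were seeded at 400 cells/well and dosed by 23 nL pin transfer.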
NPR1 antag: antagonists of human natriuretic peptide receptor Npr1 | HEK293 hNpr1 GloSensor cGMP, ANP-stimulated luminescence | Potency, µM (top dose mostly 46.3 µM), most hits filed as inhibitors | 76,000 compounds, 1.6% hits; calls by dose curve; further: nearly all actives have a fitted effect of over 60% in size
Target sequence (P16066 whole entry, looked up): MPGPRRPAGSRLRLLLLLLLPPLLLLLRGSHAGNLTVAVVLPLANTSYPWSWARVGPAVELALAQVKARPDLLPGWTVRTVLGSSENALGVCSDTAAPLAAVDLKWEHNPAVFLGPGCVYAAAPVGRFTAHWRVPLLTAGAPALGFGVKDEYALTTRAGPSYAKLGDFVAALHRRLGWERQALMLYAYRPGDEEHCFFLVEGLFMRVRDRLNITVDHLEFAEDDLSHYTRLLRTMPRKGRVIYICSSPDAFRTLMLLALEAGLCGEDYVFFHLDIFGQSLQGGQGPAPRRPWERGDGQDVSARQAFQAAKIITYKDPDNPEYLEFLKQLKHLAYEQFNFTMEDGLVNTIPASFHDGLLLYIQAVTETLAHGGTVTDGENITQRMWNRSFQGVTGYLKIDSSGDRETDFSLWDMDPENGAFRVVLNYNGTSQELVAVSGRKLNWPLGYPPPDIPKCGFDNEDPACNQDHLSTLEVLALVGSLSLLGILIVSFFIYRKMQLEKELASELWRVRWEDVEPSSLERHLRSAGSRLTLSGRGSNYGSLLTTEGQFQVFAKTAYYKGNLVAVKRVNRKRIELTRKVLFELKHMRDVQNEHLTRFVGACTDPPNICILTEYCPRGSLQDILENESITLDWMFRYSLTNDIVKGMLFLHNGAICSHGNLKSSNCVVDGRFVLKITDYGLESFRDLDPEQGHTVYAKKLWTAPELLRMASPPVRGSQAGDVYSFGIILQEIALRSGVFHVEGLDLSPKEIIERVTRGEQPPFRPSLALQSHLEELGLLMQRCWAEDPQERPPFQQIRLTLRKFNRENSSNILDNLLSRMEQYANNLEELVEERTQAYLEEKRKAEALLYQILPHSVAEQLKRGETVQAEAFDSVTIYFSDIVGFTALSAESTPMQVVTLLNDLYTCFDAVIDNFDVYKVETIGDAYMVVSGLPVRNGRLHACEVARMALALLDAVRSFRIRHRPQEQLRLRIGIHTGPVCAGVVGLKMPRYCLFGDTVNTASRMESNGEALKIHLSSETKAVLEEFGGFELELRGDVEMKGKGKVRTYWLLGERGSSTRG
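HEK293 cells stably expressing human Npr1 and cGMP GloSensor pGS-40F, loaded 2 h with 2% GloSensor reagent, given compound 30 min at room temperature. Luminescence read before and 20 min after 0.1 nM hNppA.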
Large screens that a line does not name were inactive; ! = a repeat was not active. Unless noted, the call rests on the fitted dose curve; in most records, active means well fitted curve in the direction sought with a large enough effect; inconclusive means small, poorly fitted or top-dose-only effect, or another doubt; inactive means no such curve, though single readings can be large; an effect the other way counts as inactive or inconclusive.

CN1C[C@@H](NS(=O)(=O)c2ccc(Cl)cc2)C[C@H]1c1nc(-c2ccc(F)cc2)no1	HEK293 tox inconclusive, FLuc inh 40µM, NIH3T3 tox inconclusive
Cc1cccc(-c2ccccc2CN)c1	none (no result: FLuc inh, NPR1 antag)
CCOC(=O)C1CCCN(C(=O)C2COC3(CCCCC3)N2C(=O)c2cccc(Cl)c2)C1 (configuration not stated)	none
Cc1cc(Cl)ccc1C(=O)N1Cc2cnn(Cc3ccc(F)cc3)c2C1	HEK293 tox 45µM, NIH3T3 tox inconclusive, NPR1 antag inconclusive
CC(C)Oc1ccc(C(=O)N2Cc3cnn(Cc4ccc(F)cc4)c3C2)cc1	HEK293 tox inconclusive, NIH3T3 tox inconclusive, NPR1 antag inconclusive
CCCN(C)c1nccnc1OC1CCN(C(=O)Cc2ccccc2OC)C1 (configuration not stated)	HEK293 tox inconclusive, FLuc inh 35µM, NIH3T3 tox inconclusive
OC(c1nc(Nc2cccc(C(F)(F)F)c2)n[nH]1)C1CC1 (configuration not stated)	HEK293 tox inconclusive, FLuc inh inconclusive, NIH3T3 tox inconclusive
CC(=O)Nc1cccc(-c2nc(-c3c(C)noc3C)cc3cc(C)oc23)c1	HEK293 tox 79µM, NIH3T3 tox 40µM
COc1ccccc1-c1ccc(C(=O)N2CCC(C(=O)NCC(F)F)CC2)cc1	HEK293 tox inconclusive (no result: FLuc inh, NPR1 antag)
COc1ccccc1CN1CCn2c(nn(-c3ccc([N+](=O)[O-])cc3)c2=O)C1	HEK293 tox inconclusive, NIH3T3 tox inconclusive, NPR1 antag inconclusive
O[C@@H]1C[C@@H](c2nc(-c3ccc(OC(F)(F)F)cc3)no2)N(C2CCOCC2)C1	HEK293 tox inconclusive, FLuc inh 40µM, NIH3T3 tox inconclusive
O=C(c1ccccc1Cl)N1CCC(C(=O)N2CCCC(c3nc4ncccc4[nH]3)C2)CC1 (configuration not stated)	none (no result: FLuc inh, NPR1 antag)
O=C(c1ccc(C(F)(F)F)cc1)N1CCC2(CC1)CCN(Cc1cccs1)c1ccccc1O2	HEK293 tox 25µM, NIH3T3 tox 13µM
O=C(NCCc1ccccc1)N1CCC(Cc2nncn2CC2CC2)CC1	none (no result: FLuc inh, NPR1 antag)
CSCc1ccc(C(=O)N2CCN(c3ccc(C)cc3)C(=O)C2)o1	none
COc1ccc2[nH]c3c(c2c1)CCNC31CCN(Cc2ccc(F)c(F)c2)CC1	HEK293 tox inconclusive, NIH3T3 tox 35µM
CCN(CC)C(=O)C[C@@H]1CCNC[C@@H]1Cc1cc(-c2ccc(C(C)(C)C)cc2)on1	HEK293 tox 39.8µM, NIH3T3 tox 39.8µM
CCc1nc2c(c(-c3ccc(O)cc3)n1)CN(C(=O)C1CC1)CC2	HEK293 tox inconclusive (no result: FLuc inh, NPR1 antag)
O=C(c1cccc(Cl)c1)N1CCN(c2cc(-c3ccc(Cl)cc3)[nH]n2)CC1	HEK293 tox 45µM, NIH3T3 tox 35µM, NPR1 antag inconclusive
COc1ncccc1-c1cn(C)c(=O)n2cc(CN3CC[S+](=O)([O-])CC3)nc12	NIH3T3 tox inconclusive
O=C1CC2(CCN(C(=O)C3CCCN(C(=O)Cc4ccccn4)C3)CC2)Oc2ccccc2N1 (configuration not stated)	none (no result: FLuc inh, NPR1 antag)
Cc1cccc(NC(=O)c2ccc3c(c2)N(C)C2CCCCN2C3=O)c1 (configuration not stated)	HEK293 tox inconclusive, FLuc inh 28.2µM, NIH3T3 tox inconclusive
COc1ccc(C(=O)NCCn2ccn3nc(-c4cccc(OC)c4)cc3c2=O)cc1	HEK293 tox inconclusive, NIH3T3 tox inconclusive
COc1cccc(C(=O)Nc2cc(C3CC3)nn2C)c1	none (no result: FLuc inh, NPR1 antag)
CCC1Oc2ccc(NC(=O)c3ccc([N+](=O)[O-])cc3)cc2CN(C(C)CC)C1=O (configuration not stated)	HEK293 tox 22µM, NIH3T3 tox inconclusive
COc1ccc(CNC(=O)[C@@H]2Cc3cn(Cc4cccnc4)c4cccc(c34)[C@H](CC(C)C)N2)cc1	HEK293 tox 35µM, NIH3T3 tox inconclusive
Fc1ccc(Nc2cc3c(cn2)CN(Cc2ccccc2)CCN3)cc1	FLuc inh inconclusive, NIH3T3 tox 31.6µM
CN(C)c1nccnc1OC1CCN(C(=O)c2ccoc2)C1 (configuration not stated)	FLuc inh 40µM
O=C(Nc1ccccc1)c1ccc(N2CC3CCC(C2)N3CC(F)(F)F)nn1	HEK293 tox inconclusive (no result: FLuc inh, NPR1 antag)
COc1ccc(NC(=O)c2ccc3c(c2)C2(CCCN(C)C2)CN3Cc2cccnc2)cc1 (configuration not stated)	NIH3T3 tox 32µM
CCCCCC(=O)N1CC(=O)N(Cc2cccc(F)c2)CC(O)C1 (configuration not stated)	NIH3T3 tox inconclusive (no result: FLuc inh, NPR1 antag)
CNC(=O)c1cc(C2CC2)nc2c1c(C1CCN(C(=O)NC3CCCC3)C1)nn2C (configuration not stated)	none (no result: FLuc inh, NPR1 antag)
CCCN(C)c1nccnc1OC1CCN(C(=O)c2cccc(OC)c2OC)C1 (configuration not stated)	HEK293 tox inconclusive, FLuc inh 32µM, NIH3T3 tox inconclusive
CSc1ccc(-c2cccc(C(=O)NCCNC(=O)c3ccccc3F)c2)cc1	HEK293 tox inconclusive (no result: FLuc inh, NPR1 antag)
Cc1cn2nc(C(=O)Nc3ccc4c(c3)OCO4)cc2c(N2CCCC2)n1	FLuc inh inconclusive
O=C(c1ccc(C(F)(F)F)cc1)N1CCC(c2n[nH]c(=O)n2Cc2ccc(F)cc2)CC1	HEK293 tox inconclusive
O=C(CC1CCCCC1)N1CCCC(c2noc(COc3ccccc3)n2)C1 (configuration not stated)	HEK293 tox inconclusive, NIH3T3 tox 40µM, NPR1 antag inconclusive
COc1cccc(CN2Cc3cc(NC(=O)CC(C)(C)C)ccc3OC(C)C2=O)c1OC (configuration not stated)	HEK293 tox inconclusive
CCOC(=O)C1=C(C)N=C2SC=C(CC(=O)Nc3ccc(C)c(C)c3)N2C1c1cccc(OC)c1 (configuration not stated)	HEK293 tox 45µM, NIH3T3 tox 40µM
CCOc1ccccc1C(=O)N1CCN(C(=O)c2nnn3c2COC(c2ccc(Cl)cc2)C3)CC1 (configuration not stated)	HEK293 tox 31.6µM, NIH3T3 tox inconclusive, NPR1 antag inconclusive
c1ccc(Nc2cc3c(cn2)CN(Cc2cccs2)CCN3)cc1	HEK293 tox 50.1µM, FLuc inh inconclusive, NIH3T3 tox 50.1µM
NC(=O)c1cccc(-c2cc(-c3cccnc3)c3cncn3c2)c1	HEK293 tox inconclusive, NIH3T3 tox inconclusive
Cc1nc(CCC(=O)NCc2cc(Cl)cc3c(C)c(-c4ccccc4)[nH]c23)n[nH]1	HEK293 tox inconclusive, FLuc inh 32µM, NIH3T3 tox inconclusive
COc1ccc(-c2cc(N3CCC(NC(=O)c4cccc(C)c4)C3)n[nH]2)cc1 (configuration not stated)	HEK293 tox inconclusive
O=C(O)c1cccc(-c2n[nH]c3c2CC(=O)N(CCOc2ccccc2)C3)c1	NIH3T3 tox inconclusive
Cn1nc(C(=O)N2CCC3(CC2)N=C(c2ccccc2)NO3)c2ccccc21	HEK293 tox inconclusive, FLuc inh 35µM
CCC(C)NC(=O)c1cc(-c2cccc(OC)c2)nc2c1cnn2C (configuration not stated)	HEK293 tox 100µM!, NIH3T3 tox inconclusive (no result: FLuc inh, NPR1 antag)
O=C(NC1CCN(c2cc(-c3ccc(F)cc3)[nH]n2)C1)c1cccc(F)c1 (configuration not stated)	HEK293 tox 39.8µM, NIH3T3 tox inconclusive
COc1ccc(C(=O)N2CCC3(CC2)CC(=O)c2ccccc2O3)cc1	HEK293 tox inconclusive
CN(Cc1cccnc1)C1CN(C(=O)c2ccccc2F)C1	none (no result: FLuc inh, NPR1 antag)
Cc1cc2cc(-c3c(C)noc3C)nc(Nc3ccccc3)c2o1	HEK293 tox inconclusive, NIH3T3 tox 32µM
